# Data as given in PubChem BioAssay AID1211 (NMMLSC, 2008).
# Activity calls are given as the source filed them. No rule for the calls is given here.
# Target: Estrogen receptor (Homo sapiens) (UniProt P03372)
# Assay: ERalpha ligand binders by competition, primary screen, cell-based, Cos7 ERalpha-GFP, flow cytometry (AID 1211);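 also: 0% = DMSO vehicle wells and 100% = no E2-Alexa633 signal left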
# Settings: fluorescent ligand competition, stronger effect = higher value
# Chain of Estrogen receptor (Homo sapiens) (P03372 whole entry, looked up): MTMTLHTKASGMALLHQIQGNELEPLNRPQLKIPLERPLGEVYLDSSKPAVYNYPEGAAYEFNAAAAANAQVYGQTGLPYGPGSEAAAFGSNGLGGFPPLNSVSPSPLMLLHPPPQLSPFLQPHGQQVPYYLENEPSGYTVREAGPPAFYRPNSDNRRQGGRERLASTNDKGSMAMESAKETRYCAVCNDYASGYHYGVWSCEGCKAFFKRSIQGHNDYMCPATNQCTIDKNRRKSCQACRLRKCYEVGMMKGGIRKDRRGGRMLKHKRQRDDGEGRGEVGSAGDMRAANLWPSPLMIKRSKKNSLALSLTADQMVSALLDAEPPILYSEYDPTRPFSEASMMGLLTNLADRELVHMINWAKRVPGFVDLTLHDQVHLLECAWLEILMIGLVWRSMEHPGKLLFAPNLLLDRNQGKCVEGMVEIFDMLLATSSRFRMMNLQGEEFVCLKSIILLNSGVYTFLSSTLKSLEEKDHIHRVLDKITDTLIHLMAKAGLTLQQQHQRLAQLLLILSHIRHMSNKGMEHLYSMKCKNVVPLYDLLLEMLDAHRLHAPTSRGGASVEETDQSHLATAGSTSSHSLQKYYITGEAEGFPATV
SMILES,inhibition of ligand binding (at 10 µM),"inhibition of ligand binding (binding inhibition, at 0.1 µM)"
CN(C)c1ccc(N=Cc2ccco2)cc1,37% (inactive),23%
O=c1[nH]c(N/N=C/c2ccc(O)cc2)nc2ccccc12,23% (inactive),37%
Cc1ccc(-n2c(=O)c(C#N)cc3c(=O)n4cccc(C)c4nc32)cc1,53% (inactive),32%
CCOc1[nH]c(/N=C/c2ccco2)c(C#N)c1C#N,21% (inactive),9%
O=C(NCc1ccco1)c1cc2ccc(O)cc2oc1=O,5% (inactive),46%
Cc1cccc(N2CSC3=C(C#N)C(c4ccc(C)o4)CC(=O)N3C2)c1 (configuration not stated),27% (inactive),13%
O=C1c2ccccc2NC(c2ccc(O)cc2)N1/N=C/c1ccc(O)cc1 (configuration not stated),32% (inactive),65%
O=C1CC(=O)N2N=C(c3ccc([N+](=O)[O-])cc3)SC2=N1,38% (inactive),8%
CCOC(=O)CSc1nn(C)c(=S)s1,52% (inactive),38%
CCc1ccc2c(c1)[C@H]1OCC[C@H]1[C@@H](c1cccs1)N2,0% (inactive),21%
Cc1cc2n(c1)CCn1c(C)ccc1-2,26% (inactive),53%
O=C1c2ccccc2C(=O)N1CCCc1nc2ccccc2c(=O)n1CCCn1ccnc1,36% (inactive),23%
O=C(/C=C/c1ccc(O)cc1)c1ccc(O)cc1O,62% (inactive),18%
O=C(Nc1cccc(-c2cnc3ccccc3n2)c1)c1cccc(NC(=O)c2ccco2)c1,68% (active),23%
O=Cc1ccc2oc3nc4n(c(=O)c3c(=O)c2c1)CCCS4,40% (inactive),15%
Oc1ccc(-c2nc3ccc4ccccc4c3c3c2CCC3)cc1O,41% (inactive),44%
O=C(CNc1ccccc1)N/N=C/c1cn(-c2ccccc2)nc1-c1ccccc1,28% (inactive),52%
Nc1ncnc2c1ncn2C1CCC(CO)C(O)C1 (configuration not stated),0% (inactive),10%
Nc1ccc2nc(-c3ccc(Cl)cc3)[nH]c2c1,41% (inactive),30%
Cc1cc(Cl)ccc1OCC(=O)OC(C)C(=O)N(C)C (configuration not stated),30% (inactive),53%
Nc1ccc2nc(-c3cc(Cl)c(N)c(Cl)c3)[nH]c2c1,18% (inactive),6%
